Source: PubChem BioAssay AID624387 (National Center for Advancing Translational Sciences (NCATS), 2012)

Molecular target: Pyruvate kinase PKM (Homo sapiens) (UniProt P14618)
Experiment: qHTS for Activators of Human Muscle Isoform 2 Pyruvate Kinase: Extended Characterization using M1 for Probe 2
Details: purified hPK-M1, Kinase-Glo ATP luminescence, 1 h; series mostly up to 57.7 µM; activity change, positive = activation: at the top concentration; active means well fitted curve in the direction sought with a large enough effect; inactive means no such curve, though single readings can be large or run the other way
Experimental: Human pyruvate kinase muscle isoform 1 (hPK-M1) enzyme was supplied as a highly purified (>95% pure) preparation from Harvard Medical School and assayed for its ability to generate ATP from ADP using phosphoenolpyruvate (PEP) as a substrate. ATP generation was detected in a coupled reaction by luciferase-mediated luminescence, an ATP-dependent process. Pyruvate kinase substrates, PEP and ADP, were present in the assay at Km and approximately 10-fold below Km respectively. The enzyme was assayed at an intermediate level of activity to screen for both inhibitors and activators. NIH Chemical Genomics Center [NCGC] NIH Molecular Libraries Probe Centers Network [MLPCN] MLPCN Grant: MH085679 Assay Submitter (PI): Matthew G. Vander Heiden, Harvard Medical School
Three uL of substrate mix (at r.t.) in assay buffer (50 mM Imidazole pH7.2, 50 mM KCl, 7 mM MgCl2, 0.01% Tween 20, 0.05% BSA) was dispensed into white solid bottom 1,536 well microtiter plates so that the final concentrations of substrates in the assay were 0.1 mM ADP and 0.5 mM PEP. 23 nL of compound were delivered by a pin tool and 1 uL of enzyme mix (final concentration of 1 nM) in assay buffer (4 degree Celsius) was added. Plates were incubated at room temperature for 1 hour. Two uL of detection mix (Kinase-Glo, Promega; at 4 degree Celsius protected from light) was added and luminescence read by a ViewLux (Perkin Elmer) at 1 second exposure/plate. Data were normalized to the uninhibited (row 31). Additionally, a no enzyme and 5-fold enzyme control was dispensed in row 32, split equally between the two conditions.

Sequence of Pyruvate kinase PKM (Homo sapiens) (P14618 whole entry, looked up, canonical isoform): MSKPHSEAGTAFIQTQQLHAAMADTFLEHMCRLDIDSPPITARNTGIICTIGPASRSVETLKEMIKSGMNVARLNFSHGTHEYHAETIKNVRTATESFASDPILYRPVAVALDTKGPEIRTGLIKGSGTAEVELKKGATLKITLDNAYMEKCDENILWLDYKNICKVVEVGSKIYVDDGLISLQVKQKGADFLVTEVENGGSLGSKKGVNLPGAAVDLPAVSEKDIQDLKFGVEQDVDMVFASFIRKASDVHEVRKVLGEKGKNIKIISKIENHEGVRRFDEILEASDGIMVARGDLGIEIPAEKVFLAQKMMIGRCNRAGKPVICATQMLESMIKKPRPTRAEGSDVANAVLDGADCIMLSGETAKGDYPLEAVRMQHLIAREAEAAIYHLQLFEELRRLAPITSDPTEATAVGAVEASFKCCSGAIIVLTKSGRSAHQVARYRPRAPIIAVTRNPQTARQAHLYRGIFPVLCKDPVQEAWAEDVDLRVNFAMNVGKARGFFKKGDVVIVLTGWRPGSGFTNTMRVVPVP

Activity change, positive = activation, inactive:
Cc1ccc(NS(=O)(=O)c2ccc3c(c2)CCC(=O)N3)cc1C 7.13%
Nc1cccc(S(=O)(=O)N2CCCN(S(=O)(=O)c3ccc4c(c3)OCCO4)CC2)c1 6.24%
Cn1c2cc(S(C)=O)sc2c2cnn(Cc3cccc(N)c3)c(=O)c21 (stereo not given) 1.03%
O=S(=O)(c1ccc2c(c1)OCCO2)N1CCN(S(=O)(=O)c2c(F)cccc2F)CC1 -3.2%
COc1cccc(Cn2ncc3c4sc(S(C)=O)cc4n(C)c3c2=O)c1 (stereo not given) -3.35%
